High-throughput results from PubChem BioAssay.
A selection: hits, their analogues and other compounds. The true share with any hit is near 15%.
DT40 TDP1 CPT: qHTS for Inhibitors of human tyrosyl-DNA phosphodiesterase 1 (TDP1): qHTS in cells in presence of CPT; chicken DT40 Tdp1-/-;hTDP1 cells + 20 nM CPT, ATP luminescence, 48 h; Potency, µM (titrated, usually from 46.2 µM), inactives show at the highest dose activity change, negative = growth inhibition, usual class: inhibitors; hit rate 12% among 420,000; also: nearly all actives have a fitted effect of over 55% in size
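Cell growth measured by CellTiter-Glo luminescence after a minimum 48 h, 37 C compound exposure with 20 nM CPT in Tdp1-knockout DT40 cells stably expressing hTDP1, seeded 400/well; qHTS titration format.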
DT40 TDP1 no CPT: qHTS for Inhibitors of human tyrosyl-DNA phosphodiesterase 1 (TDP1): qHTS in cells in absence of CPT. DT40 Tdp1-/- hTDP1 cells, no CPT, ATP luminescence, 48 h. Potency, µM (series often up to 46.2 µM), inactives show at the top dose activity change, negative = growth inhibition, usual class: inhibitors. hit rate 15% among 420,000; also: nearly all actives have a fitted effect of over 55% in size
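DT40 Tdp1-/-;hTDP1 cells, no CPT (DMSO vehicle only), 400 cells/well; compounds pin-transferred; ≥48 hr, 37 °C; CellTiter-Glo 30 min RT dark, luminescence read.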
12-LOX inh: Primary qHTS assay for inhibitors of human arachidonate 12S-lipoxygenase (ALOX12): Round 2; purified 12hLO, xylenol orange hydroperoxide absorbance; Potency, µM (highest dose often 108 µM), for inactives: top-dose activity change, negative = inhibition, hits mostly inhibitors; hit rate 1.1% among 580,000; AID 1671190, 2021
Target sequence (P18054 whole entry, looked up): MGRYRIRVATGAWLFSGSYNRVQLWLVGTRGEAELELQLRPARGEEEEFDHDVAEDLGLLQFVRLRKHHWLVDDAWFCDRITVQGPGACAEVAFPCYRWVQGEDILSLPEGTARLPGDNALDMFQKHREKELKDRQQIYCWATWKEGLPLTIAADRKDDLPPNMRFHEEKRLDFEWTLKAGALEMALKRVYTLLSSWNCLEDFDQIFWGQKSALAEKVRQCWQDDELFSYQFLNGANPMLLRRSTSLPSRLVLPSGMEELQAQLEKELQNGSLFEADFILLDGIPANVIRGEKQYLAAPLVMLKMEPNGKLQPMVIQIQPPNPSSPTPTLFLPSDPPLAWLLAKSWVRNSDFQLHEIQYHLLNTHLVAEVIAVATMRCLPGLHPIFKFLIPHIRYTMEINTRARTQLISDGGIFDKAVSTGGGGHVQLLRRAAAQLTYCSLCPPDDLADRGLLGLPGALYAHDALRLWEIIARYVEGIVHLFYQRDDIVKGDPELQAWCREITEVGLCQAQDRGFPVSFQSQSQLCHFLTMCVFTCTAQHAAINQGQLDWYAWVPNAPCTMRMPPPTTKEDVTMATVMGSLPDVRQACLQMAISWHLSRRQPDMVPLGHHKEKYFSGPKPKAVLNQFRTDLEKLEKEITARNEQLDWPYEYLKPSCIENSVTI
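Purified human 12hLO at 150 nM in 25 mM Hepes, 0.01% Triton X-100, pH 7.0, preincubated 15 min at room temperature with compound. Reaction started with 40 uM arachidonic acid, 30 min at room temperature. Hydroperoxide measured by Fe-xylenol orange, 573/405 nm absorbance ratio.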
VP16 counter: VP16 counterscreen qHTS for inhibitors of ROR gamma transcriptional activity; Drosophila S2 Gal4-VP16 UAS-luciferase, luminescence, 20 h; Potency, µM (top dose mostly 53.6 µM), for the others: at the top dose activity, negative = inhibition, actives largely listed as inhibitors; hit rate 3.5% among 310,000; AID 2546, 2010;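 also: Gal4-VP16 expression switched on by copper sulfate through the metallothionein promoter; nearly all actives have a fitted effect of over 50% in size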
ELG1 DNA repair: qHTS screen for small molecules that inhibit ELG1-dependent DNA repair in human embryonic kidney (HEK293T) cells expressing luciferase-tagged ELG1. AID 504467, 2011. HEK293T ELG1-luciferase reporter, luminescence, 16 h; DNA damage induced by 5-fluorouridine. Potency, µM (titrated, usually from 46.1 µM), without a hit: at the top dose activity change, negative = inhibition, most hits filed as inhibitors. hit rate 2.3% among 330,000; also: nearly all actives have a fitted effect of over 55% in size
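Cells (2,000 per well) received 5-fluorouridine plus test compound or DMSO and were incubated 16 hr at 37 °C, 5% CO2. Luciferase activity was read by luminescence 30 min after ONE-Glo addition; signal suppression marked inhibition of damage-induced ELG1 function.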
RORgamma inh: qHTS for inhibitors of ROR gamma transcriptional activity. Nuclear receptor ROR-gamma (Mus musculus), P51450. Drosophila S2 Gal4-RORgamma UAS-luciferase reporter, 20 h. Potency, µM (top dose mostly 53.6 µM), for inactives: at the top dose activity change, negative = inhibition, hits mostly inhibitors. hit rate 5.4% among 310,000. AID 2551, 2010; also: nearly all actives have a fitted effect of over 60% in size
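Read-out: Photinus luciferase luminescence; inhibitors lower reporter signal. Insect Schneider cells with Gal4-ROR gamma fusion under metallothionein promoter, UAS reporter; 700 uM final copper sulfate induction, 20 hr, ambient temperature.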
* = called active by the depositor; i = inactive; ? = inconclusive; . = no result given; [ ] = dose if it differs, or a comment. Calls follow the shape of the dose curve; as a rule, active = well fitted curve in the direction sought with a large enough effect; inconclusive = small, poorly fitted or top-dose-only effect, or another doubt; inactive = no such curve, though single readings can be large; an effect the other way counts as inactive or inconclusive. % is scaled to controls: 0 for no effect and ±100 for the full control effect; potency is read from the fitted curve at half-maximal effect.

SMILES	DT40 TDP1 CPT	DT40 TDP1 no CPT	12-LOX inh	VP16 counter	ELG1 DNA repair	RORgamma inh
COc1cc(-c2nc3cc(C)ccn3c2NC2CCCCC2)ccc1-c1ccc(C(C)=O)cc1	13µM*	7.31µM*	-29.9%	.	?	.
CC(=O)Nc1cccc(Oc2nc(NCC3CC3)nc3ccsc23)c1	16.4µM*	20.6µM*	-5.1%	.	.	.
CCC(C)NC(=O)Cn1c(=O)n(CCCCC(=O)NCc2ccco2)c(=O)c2ccccc21 (stereo not drawn)	-5.3%	-19.6%	148.7%	18.0%	0.7%	-25.6%
CCOc1ccccc1NC(=O)c1c(NCc2cccs2)sc2c1CCC(C)C2 (stereo not drawn)	?	18.4µM*	-27.6%	.	.	.
C=CCN1C(c2ccc(OCC)cc2)=CS/C1=C(\C#N)c1nnc2n1CCCCC2	?	29.1µM*	-22.5%	.	?	10.4%[0.365 µM]
Cc1csc(=Nc2cccnc2)n1Cc1ccco1	-1.7%	-84.9%	-3.1%	7.7%	-1.6%	-3.5%
COc1ccccc1Oc1cn[nH]c1-c1ccc(O)cc1O	-24.9%	20.6µM*	-18.3%	-3.3%	14.4%	-35.5%
O=C(C[C@H]1C/C=C\C[C@H](NC(=O)OCC2c3ccccc3-c3ccccc32)C(=O)O[C@@H](c2ccccc2)CNC1=O)NCCO	9.2µM*	10.3µM*	-22.0%	.	-1.9%	.
CC(=O)N1CCCC(C(=O)NCc2nc(Cc3cccs3)no2)C1 (stereo not drawn)	.	.	80.5%	.	.	.
CCOC(=O)c1ccc(NC(=O)Nc2ccon2)cc1	0.0073µM*	0.0184µM*	-0.4%	-0.5%	?	20.7%
O=S(=O)(c1ccccc1)N1CCN(C(=S)Nc2ccccc2)CC1	9.9%	-3.6%	438.3%	-5.4%	-9.7%	-14.7%
Cn1c(=O)c2c(nc(CN3CCN(c4ccccc4)CC3)n2CCCc2ccccc2)n(C)c1=O	20.6µM*	14.6µM*	5.8%	.	.	.
Cc1ccccc1CN1CCN(C(=O)c2sc(-c3ccc(F)cc3)nc2C)CC1	.	.	0.0%	.	.	.
COc1cc(C(O)c2nc(-c3cccc(C(C)C)c3)cs2)ccc1F (stereo not drawn)	?	18.4µM*	?	.	.	.
CC(=O)N[C@@H](C(=O)O)C(C)C	.	.	-15.7%	.	.	.
O=C(C=P(c1ccccc1)(c1ccccc1)c1ccccc1)c1ccccc1-c1ccccc1C(=O)C=P(c1ccccc1)(c1ccccc1)c1ccccc1	0.731µM*	0.581µM*	?	.	.	.
CC(C)Oc1ccc(CCC(=O)N/N=C/c2ccc3c(c2)OCO3)cc1	-29.0%	-23.8%	-4.6%	-6.5%	-9.0%	-12.3%
CC(C)(C)NC[C@H](O)COc1ccccc1C1CCCC1	12.8µM*	10.1µM*	.	.	.	.
CCOC(=O)c1ccc(NC(=O)c2ccc(-c3cccc(Cl)c3C)o2)cc1	?	?	-14.8%	.	.	.
CCOC(=O)C1=C(COC(=O)/C=C/c2ccc([N+](=O)[O-])cc2)NC(=O)NC1C (stereo not drawn)	-13.9%	-8.0%	-20.2%	.	-10.5%	.
CCOC(=O)C1=C(C)NC(c2ccccc2)=C(C(=O)OCc2ccc([N+](=O)[O-])cc2)[C@@H]1C#Cc1ccccc1	4.3%	-23.2%	i	-15.5%	.	19.7%
O=S(=O)(CCNCc1ccccc1)NC1CCCCC1	?	-3.0%	-2.6%	.	.	.
COCOc1ccc(/C=C2/Oc3cc(OCOC)cc(OCOC)c3C2=O)c(OCOC)c1	13µM*	23.1µM*	.	.	.	.
COc1ccc(N2CCC(CNC(=O)Nc3ccc(Cl)cc3)C2)cc1 (stereo not drawn)	?	18.4µM*	?	-3.0%	?	?
Cc1ccc2c(C(=O)CN3CCN(CCO)CC3)c(C)[nH]c2c1	.	.	-46.2%	.	.	.
O=C(Nc1ccc(Cl)cn1)c1ccccc1SCc1ccccc1	-26.8%	-15.7%	-4.7%	-1.9%	-14.1%	?
